High-throughput results (PubChem)
TrxR1 substrate – substrates of rat thioredoxin reductase 1; O89049; purified TrxR1 substrate turnover, NADPH consumption readout; Potency, µM (highest dose often 114 µM), for inactives: at the top dose activity change, negative = substrate turnover; 390,000 tested, 0.01% active; AID 588456; note: nearly all actives have a fitted effect of over 50% in size
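Rat TrxR1, dispensed at 90 nM, was prereduced with 400 uM NADPH (final) for 5 min at ~22 deg C, then incubated with compound 15 min before 400 uM selenite. A first-read NADPH fluorescence drop versus no-compound background flagged substrates.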
mIDH1 inhibitor – blocks human mutant IDH1 R132H enzyme; O75874; IDH1-R132H enzyme, NADPH consumption, diaphorase/resazurin fluorescence; Potency, µM (top dose mostly 76.6 µM), without a hit: at the highest dose activity change, negative = inhibition, most hits filed as inhibitors; 390,000 tested, 0.093% active; AID 602179; note: nearly all actives have a fitted effect of over 65% in size
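IDH1-R132H (0.5 ug/mL dispensed) in pH 7.5 Tris buffer was preincubated 30 min with compound, then given a substrate mix of 0.016 mM NADPH and 2 mM alpha-KG for 80 min at room temperature; remaining NADPH was read by diaphorase/resazurin fluorescence.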
PLK1 PBD block – PLK1 (human) polo-box domain binding inhibition | P53350 | Plk1 PBD binding of FITC phosphopeptide, fluorescence polarization | Potency, µM, without a hit: max response, negative = inhibition, actives largely listed as inhibitors | 360,000 tested, 2.8% active; note: series mostly up to about 57 µM; nearly all actives have a fitted effect of over 65% in size
TrxR1 inh – rat TrxR1 inhibition | recombinant rTrxR1, NADPH fluorescence consumption, selenite substrate | 390,000 tested, 1% active | Potency, µM (highest dose often 114 µM), inactives show at the top dose activity change, negative = inhibition, hits mostly inhibitors; note: nearly all actives have a fitted effect of over 65% in size
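Rat TrxR1 (90 nM in the dispensed reagent) was pre-reduced with 400 uM NADPH for 5 min at room temperature, then incubated with compound for 15 min. After 400 uM selenite was added, NADPH fluorescence (Ex 340/Em 450 nm) was followed for 8 min.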
VDR inh – inhibitors of human vitamin D receptor; P11473; Potency, µM, for the others: max response, negative = inhibition, most hits filed as inhibitors; 400,000 tested, 0.93% active; AID 504847; VDR-SRC2-3 peptide fluorescence polarization, 2 h
Target sequence (P11473 whole entry, looked up): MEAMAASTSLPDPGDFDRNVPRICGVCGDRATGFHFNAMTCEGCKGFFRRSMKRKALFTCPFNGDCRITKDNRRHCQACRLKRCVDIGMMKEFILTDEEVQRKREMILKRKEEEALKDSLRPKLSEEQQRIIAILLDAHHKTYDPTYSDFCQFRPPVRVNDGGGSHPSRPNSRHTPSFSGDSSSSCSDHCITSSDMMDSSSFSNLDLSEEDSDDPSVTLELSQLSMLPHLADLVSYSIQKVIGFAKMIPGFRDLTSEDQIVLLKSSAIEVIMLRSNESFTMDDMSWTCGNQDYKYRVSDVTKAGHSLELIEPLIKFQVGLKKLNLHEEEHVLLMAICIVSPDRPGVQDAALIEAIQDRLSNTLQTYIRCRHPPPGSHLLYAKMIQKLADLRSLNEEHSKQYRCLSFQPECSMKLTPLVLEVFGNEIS
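Measured by FP: displacement of SRC2-3 coactivator peptide from VDR by library compounds, following a two-hour ambient incubation.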
Sfp inh – Sfp phosphopantetheinyl transferase inhibition | Biochemical Sfp PPTase activity, qHTS | Potency, µM, inactives show largest response in the series, negative = inhibition, hits mostly inhibitors | AID 1490 | 310,000 tested, 3.5% active | Q9F4F7;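 note: the enzyme is Sfp with the accession as filed and its product quenches rhodamine fluorescence; 0% = enzyme reaction without inhibitor and -100% = no enzyme wells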
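Step 1, compound plus 15 nM Sfp-PPTase, 15 min, room temperature. Step 2, add rhodamine-CoA (5 uM) and BHQ-2-YbbR (12.5 uM). Step 3, read 525/598 nm fluorescence at 0 and 30 min.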
Active calls of the source: *; i = inactive; ? = inconclusive; nt = no result shown; [ ] = dose if it differs, or a comment. This is a sample that favours compounds with a hit; in the whole collection about 5.2% have one here. Calls come from the whole dose curve; as a rule, active = well fitted curve in the direction sought with a large enough effect; inconclusive = small, poorly fitted or top-dose-only effect, or another doubt; inactive = no such curve, though single readings can be large; an effect the other way counts as inactive or inconclusive. Unless noted, % is set by controls: 0 for no effect and ±100 for the full control effect; potency is the fitted concentration of half-maximal effect.

SMILES	TrxR1 substrate	mIDH1 inhibitor	PLK1 PBD block	TrxR1 inh	VDR inh	Sfp inh
O=C(Nc1nnc(-c2ccc3c(c2)CCCC3)o1)c1ccc(Cl)cc1Cl	-1%	-8%	21µM*	14%	-7%	20%
O=C(c1coc(=O)c(Br)c1)N1CCCc2ccccc21	124%[57.1 µM]	0%	0%	-5%[57.1 µM]	7%	79µM*
CC1(C)CC(N2CCN(c3ccccc3)CC2)=CC(=[N+]2CCCC2)C1	-17%	2%	3%	?	0%	12%
Cc1ccc(S(=O)(=O)N2CCC[C@H]2C(=O)NC2=NCCS2)cc1	3%	5%	0%	22%[57.1 µM]	-8%	nt
CCn1c(=NC(=O)CCS(=O)(=O)c2ccccc2)sc2cccc(OC)c21	9%	13%	-9%	13%	-23%	-6%
CC1(c2ccccc2)CC(C)(C)N2C(=O)C3(C(C#N)=C(N)Oc4cc(O)ccc43)c3cccc1c32 (stereo not drawn)	-1%	?	-1%	3%	-10%	8%
CCOC(=O)CNC(=O)CN1CCCN(S(=O)(=O)c2ccc(Br)s2)CC1	0%	15%	-18%	16µM*	-6%	-21%
Cc1nc(N2CCCC2)ncc1C(=O)N1CCN(c2ccc(Cl)cc2)CC1	1%[57.1 µM]	nt	nt	3%[57.1 µM]	1%	nt
CC1=C(C#N)C(c2ccccc2O)C(C#N)=C(C)N1	-1%	8%	-9%	3%	-20%	-7%
CCCCn1c(N)c(N(Cc2ccccc2OC)C(=O)CSCC(=O)Nc2cccc(C)c2)c(=O)[nH]c1=O	8%	2%	30µM*	-9%	-19%	10%
Cc1nc2sc3c(c2c(=O)o1)CCCC3	-4%	2%	-22%	2%[57.1 µM]	-12%	40µM*
Cc1ccc(/C=N/n2c(COc3ccccc3)n[nH]c2=S)o1	-7%	4%	?	?	6%	45µM*
Cc1ccnc(N2C(=O)c3cccc4c([N+](=O)[O-])ccc(c34)C2=O)c1	3%[57.1 µM]	17%	?	?	7%	-9%
Cc1cc(C)nc(/N=C2/NC(=O)CS2)n1	-9%	0%	?	48%[57.1 µM]	?	32µM*
CCN(CC)S(=O)(=O)c1cccc(NC(=O)CN(C)Cc2cccc(OC)c2)c1	3%	4%	-7%	16%	0%	89µM*
CCOc1ccccc1-c1nnc2n1N=C(c1c(OC)cccc1OC)CS2	nt	nt	nt	nt	nt	-19%
C=CCc1cccc(C=NNC(=O)CN2CCN(Cc3ccccc3)CC2)c1O	-2%[57.1 µM]	nt	nt	-11%[57.1 µM]	-1%	nt
Cc1ccc(C)c(CNC(=O)CCn2cccn2)c1	3%[57.1 µM]	7%	nt	6%[57.1 µM]	11%	nt
CC(=O)Nc1ccc(OCc2cn(CC(=O)c3ccc(O)cc3)nn2)cc1	nt	-7%	-21%	nt	nt	nt
Cc1[nH]n(-c2ccccc2)c(=O)c1C(c1ccc(C(=O)O)cc1)c1c(C)[nH]n(-c2ccccc2)c1=O	-2%	8%	8.4µM*	-31%	-11%	-1%
CCSC(=O)N1CCN(/[N+]([O-])=N/Oc2ccc([N+](=O)[O-])cc2[N+](=O)[O-])CC1	2%	nt	nt	11µM*	nt	nt
CC1CCc2c(sc(NC(=O)c3nc4ncccn4n3)c2C#N)C1 (stereo not drawn)	2%	-10%	4.7µM*	2%	?	22µM*
C[C@]1(O)CC(=O)C=C[C@H]1Nc1ccccc1	2%	8%	-5%	-22%	-2%	nt
CC(CC(=O)Nc1nnc(C(C)(C)C)s1)c1ccccc1 (stereo not drawn)	6%	11%	?	30%	?	50µM*
Cc1ccc2nc3c(cc(C(N)=S)c(=N)n3CCCOC(C)C)c(=O)n2c1	252%	0%	-27%	31%	?	45µM*
SMILES	TrxR1 substrate	mIDH1 inhibitor	PLK1 PBD block	TrxR1 inh	VDR inh	Sfp inh
Cc1cccc(N2CCc3c2nc2ccc(Br)cc2c3N)c1	16%	3%	0%	-3%	-8%	13µM*
CN(C)CCN1C(=O)c2ccccc2N(C)c2ccccc21	nt	nt	nt	nt	1%	?
CCSc1nnc(-c2sc3nnc(-c4ccccc4)c(-c4ccccc4)c3c2N)o1	-10%	4%	15µM*	-11%	20%	-5%
c1ccc(COc2ccc(OCCN3CCCC3)cc2)cc1	-7%	4%	-16%	-9%	1%	-5%
CN(C)C(=O)CCc1ccc2c3c([nH]c2c1)[C@]1(CCc2ccccc2)[C@@H](C(=O)N2CCCCC2)C[C@H](CC(=O)NCc2cccc(C(F)(F)F)c2)C(=O)N1CC3	-3%	-8%	27µM*	0%	?	nt
Cc1cccc(C)c1Nc1c(-c2ccccc2F)nc2cccc(C)n12	73%	?	nt	19%	-12%	nt
Nc1ccc(-c2nc3ccc(C(=O)O)cc3s2)cc1	i	1%	-9%	?	1%	56µM*
Cc1ccc2ccccc2[n+]1CCCCI	5%	nt	nt	7%	nt	nt
O=C(Cn1ncc2c([nH]c3ccccc32)c1=O)N1CCN(c2ccccc2F)CC1	4%[57.1 µM]	-4%	27µM*	15%[57.1 µM]	-8%	17%
CC(C)=CCC[C@H](C)C[C@@H]1CC2=C(C(=O)OC(C)(C)O2)[C@H](c2ccc(Cl)cc2)O1	nt	nt	5%	nt	nt	nt
Fc1cc2[nH]c(=S)[nH]c2cc1Cl	-15%	-10%	0%	?	-8%	8%
CCCCC[C@H](O)/C=C/C=C\CCCCCCCC(=O)O	nt	nt	nt	nt	?	0%
O=C(NCc1ccc(F)cc1)c1cc2cccc3c2n1CCS3	2%[57.1 µM]	-3%	nt	17%[57.1 µM]	22%	nt
COc1ccc(C(=O)NNc2ccccc2)cc1	7%	-2%	2%	10%	2%	-19%
COc1ccc(NC(=O)c2ccc(COc3ccccc3Br)o2)cc1OC	-7%	1%	-3%	-20%	10%	7%
O=[N+]([O-])c1ccc(N2CCCCC2)nc1N1CCCCC1	-5%	10%	-7%	26%[11.4 µM]	2%	-11%
Cc1nc2cccnc2n1C1CCN(C(=O)Nc2ccccc2)CC1	4%[57.1 µM]	25%	nt	17%[57.1 µM]	4%	nt
Cc1ccc(C=C2C(=O)c3ccccc3C2=O)s1	-3%[57.1 µM]	4%	17µM*	-2%[57.1 µM]	22%	?
CC(=O)Nc1ccc2nc(-c3ccc(Br)o3)[nH]c2c1	-2%	7%	-12%	11µM*	-15%	-72%
